According to PMC7819943, “Rice protein-binding microarrays: a tool to detect cis-acting elements near promoter regions in rice”:
In all, about 35,000 sequences were measured (“fluorescence intensity (a.u.)”: median about 10,000, highest 2% from about 52,000 on). Shown is part of a subset that was picked to be rich in the highest values.

Target: T1, OsWOX13 (Oryza sativa, UniProt Q5QMM3 1-267)
T1 sequence: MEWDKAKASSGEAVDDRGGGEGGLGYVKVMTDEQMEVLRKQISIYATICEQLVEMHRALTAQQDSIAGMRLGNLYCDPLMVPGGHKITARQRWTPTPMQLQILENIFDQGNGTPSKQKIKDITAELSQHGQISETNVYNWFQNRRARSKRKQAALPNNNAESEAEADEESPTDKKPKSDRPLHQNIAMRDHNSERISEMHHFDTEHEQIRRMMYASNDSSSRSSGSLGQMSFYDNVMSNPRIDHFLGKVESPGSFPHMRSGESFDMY
Test: protein-binding microarray (RPBM); PBS, 2% BSA, 51.3 ng/ul salmon testes DNA, 50 uM zinc acetate, 200 nM TF, 25 C, 1 h; high values mean tight binding
Conditions: protein: recombinant; tags: N-terminal polyhistidine and DsRed monomer fusion (pET32a); label: CyDye5-dUTP incorporated in the synthesized complementary strand; 3' TTTTT single-stranded linker to array surface; dsDNA, one strand shown
In short: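 For the binding signal, per-feature fluorescence intensity was read in arbitrary units on an Axon 4000B scanner. Before scanning, a 2% BSA-blocked custom Agilent array made double-stranded with Cy5-dUTP was washed after 1 h at 25 °C with 200 nM protein and 50 µM zinc acetate. The proteins were Ni–NTA-purified transcription factors with N-terminal polyhistidine and DsRed fusions, expressed in E. coli BL21-CodonPlus.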

Row | Sequence | binding signal
1 | AATGTGTTAACTAATCAACTCGTCTCCCATCTCCTGCAAGCGGAGTCACCTAGTGCAG | 5480 fluorescence intensity (a.u.)
2 | AAGATAGATAGATTCATCGCGATCGATCGAGCGGGAGGTACGGAGTCACCTAGTGCAG | 22500 fluorescence intensity (a.u.)
3 | GAGTAATTTTCTACTGGTTTTAATAGTTGAAATAGCTGTTCGGAGTCACCTAGTGCAG | 3780 fluorescence intensity (a.u.)
4 | GAAATTGATTTATCCAGGGAAACTGTCGTGACAAATTTCGCGGAGTCACCTAGTGCAG | 49300 fluorescence intensity (a.u.)
5 | GAAGGATTGAGATATGATTGATTATTATATCATATACTCTCGGAGTCACCTAGTGCAG | 55000 fluorescence intensity (a.u.)
6 | TGTAACTCTCGTATGTAATTGAGTAAAACATGTTGGTGCTCGGAGTCACCTAGTGCAG | 4540 fluorescence intensity (a.u.)
7 | CCAAACAATTTCAGTTTCATCTAAATTGGAGTGGAGCTGGCGGAGTCACCTAGTGCAG | 11400 fluorescence intensity (a.u.)
8 | CCTGATTGCGTGTTGATTTGACAATATGGTGCTACAGTAACGGAGTCACCTAGTGCAG | 54300 fluorescence intensity (a.u.)
9 | GGATTAATAGATAGTCTGACTTTTCTGATAACTATTTAAGCGGAGTCACCTAGTGCAG | 28400 fluorescence intensity (a.u.)
10 | GTCTCTTTGAAATTGAAATTGGGCCTCATTTAGTCTGTTACGGAGTCACCTAGTGCAG | 3500 fluorescence intensity (a.u.)
11 | TAAAACTTATTTCTTGATAGATCAATCCCAGATTACAATGCGGAGTCACCTAGTGCAG | 8210 fluorescence intensity (a.u.)
12 | TCGAATTTGATCAGTAGCTTAATTATACTTTAGTACTACCCGGAGTCACCTAGTGCAG | 10600 fluorescence intensity (a.u.)
13 | GTTGCTAAATTTTAGTTATTACTGTGCAGTTGCCAAATTTCGGAGTCACCTAGTGCAG | 4010 fluorescence intensity (a.u.)
14 | CAAAATTGAAAACTTCTTATTTGAAATTCAAAACTTTCAACGGAGTCACCTAGTGCAG | 10200 fluorescence intensity (a.u.)
15 | TTTGATTCTTTTAAATTAAATAATTTTAAAGTCATTGATACGGAGTCACCTAGTGCAG | 21100 fluorescence intensity (a.u.)
16 | GTAGCAATCAAATATGGGCCGGTCAATTGTTCGCGGTAGACGGAGTCACCTAGTGCAG | 4130 fluorescence intensity (a.u.)
17 | CTTATTCACTTGTGATTGTGATGATTAGCGAACAGAGTTGCGGAGTCACCTAGTGCAG | 18700 fluorescence intensity (a.u.)
18 | GATGCCATCTAATTTTAAATGATGATGTGGAGAAGAGAGTCGGAGTCACCTAGTGCAG | 7100 fluorescence intensity (a.u.)
19 | GTGTTGAATGCACTGATTTGTTCAGTGTCTGAGATTGATGCGGAGTCACCTAGTGCAG | 13100 fluorescence intensity (a.u.)
20 | CCAATAATAACACTGATCACTGATCAATCATGGCATCATGCGGAGTCACCTAGTGCAG | 16000 fluorescence intensity (a.u.)
21 | CCAACTAATCATGCTTAGTTAGCAATTAAGCCATAAACAACGGAGTCACCTAGTGCAG | 9180 fluorescence intensity (a.u.)
22 | GGATTATCAATCAAGCAAGCAAACAAACACTAAGGAAACCCGGAGTCACCTAGTGCAG | 15000 fluorescence intensity (a.u.)

Row | Sequence | binding signal
23 | TTATTAATTGATAAAATATAGAAATATTGATTTATTGTTTCGGAGTCACCTAGTGCAG | 52500 fluorescence intensity (a.u.)
24 | GAAACATGTTGAGATTGATTTACATTTTGTGCGCGAGAAGCGGAGTCACCTAGTGCAG | 18000 fluorescence intensity (a.u.)
25 | GAACTAGCTTAATTAAACCACAATTAGAATATATGTAGGACGGAGTCACCTAGTGCAG | 3750 fluorescence intensity (a.u.)
26 | ACAGAGAGAGGTAGGTGATTGATAATAAGAAAGAAGGGAACGGAGTCACCTAGTGCAG | 13000 fluorescence intensity (a.u.)
27 | AATACAATTAATTACAGTTAATTAAATGATAGAAAGAGTTCGGAGTCACCTAGTGCAG | 55400 fluorescence intensity (a.u.)
28 | TTAATTAATTGATCACTTCCAAATCATGTAGCAGTACTGTCGGAGTCACCTAGTGCAG | 65400 fluorescence intensity (a.u.)
29 | AAAAGCAGGTTTACTTACGCCTCATGTTCTCACACTAATTCGGAGTCACCTAGTGCAG | 24400 fluorescence intensity (a.u.)
30 | ATTGATGATTGAAATTTGCTGTGCAAATCGAGAACTGAAGCGGAGTCACCTAGTGCAG | 53500 fluorescence intensity (a.u.)
31 | ATTGGCTATTAGATTGGCTATAGATGAATTAGAGTTAGTACGGAGTCACCTAGTGCAG | 15400 fluorescence intensity (a.u.)
32 | GTTTATTTATAATTATATTATATTAATATTGTTTGAAAATCGGAGTCACCTAGTGCAG | 8200 fluorescence intensity (a.u.)
33 | TCAAAGTGATTGGTGACACTCTACACAACACACAGTTGAACGGAGTCACCTAGTGCAG | 28400 fluorescence intensity (a.u.)
34 | CTTTAAATTTTAACTTTTGCATTGGCTTATTAGACCAACTCGGAGTCACCTAGTGCAG | 4620 fluorescence intensity (a.u.)
35 | TCTAATTAATCCATGATTAGCCTATGTGATGCTACAGTAACGGAGTCACCTAGTGCAG | 25100 fluorescence intensity (a.u.)
36 | AATGACATGGCAATCTCACCTTGGAGGTTTGTGCTTTGAACGGAGTCACCTAGTGCAG | 4460 fluorescence intensity (a.u.)
37 | AAAGGGTTAATTTGTCAAATTTTCGGGCTTTAGTGAAAAGCGGAGTCACCTAGTGCAG | 12700 fluorescence intensity (a.u.)
38 | AGTGATAAATTTGAGTGATTACTATATGACACCGTTGTGTCGGAGTCACCTAGTGCAG | 55700 fluorescence intensity (a.u.)
39 | GCAAATGGATTGTACAACTATGGAAGGGGCAGGTTCGAGGCGGAGTCACCTAGTGCAG | 5170 fluorescence intensity (a.u.)
40 | ATAATTGAGTAGATAATCCTTGCAATAATCCGCTCAATAACGGAGTCACCTAGTGCAG | 8180 fluorescence intensity (a.u.)
41 | ATGGTTGATTGATTGCATATATTTGAACAAATGATCTTTGCGGAGTCACCTAGTGCAG | 65500 fluorescence intensity (a.u.)
42 | ATGACTATTTTCACCTATAATTATAAGTTATGGAACAATACGGAGTCACCTAGTGCAG | 4820 fluorescence intensity (a.u.)
43 | GGAGTGATTAAATTAGTTAATTAGTTAATAATCCCATTGACGGAGTCACCTAGTGCAG | 56800 fluorescence intensity (a.u.)
